Screens from PubChem BioAssay.
Giardia killer: Giardia lamblia killing; Giardia lamblia trophozoite viability; activity change, % at 7.66 µM, hits read low; 340,000 compounds, 0.15% hits; AID 540267; in the data active = activity change below about -80%; inconclusive = between about -30% and that limit;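 also: parasites exposed to compound for two days anaerobically before the ATP read; % is scaled to controls: 0 for no effect and ±100 for the full control effect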
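Compounds were tested on trophozoites seeded at 100 cells/well and held 48 hrs at 37 deg C anaerobically. An ATP-based luminescent kit measured the remaining live cells.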
SW480 rerep: induces DNA re-replication in SW480 colon adenocarcinoma cells | SW480 DNA re-replication, Hoechst DNA content imaging, 48 h | Potency, µM (titrated, usually from 46.1 µM), for inactives: at the highest dose re-replication activation, most hits filed as activators | 340,000 compounds, 1.8% hits; also: potency is read from the fitted curve at half-maximal effect; % of control where 0% means no effect; nearly all actives have a fitted effect of over 55% in size
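SW480 cells exposed to compounds for 48 hr at 37 C, 5% CO2, then Hoechst-stained 40 min. Nuclear DNA content imaged by fluorescence scanning (405 nm excitation, 500-530 nm emission); re-replication scored as increased high-intensity nuclei.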
MCF10A rerep: inducers of DNA re-replication in MCF 10A breast cells; MCF 10A DNA re-replication, Hoechst nuclear intensity, 48 h; Potency, µM (doses to about 46.1 µM), without a hit: at the highest dose activity, positive = re-replication, usual class: activators; 350,000 compounds, 2.9% hits; AID 624296; also: potency is read from the fitted curve at half-maximal effect; % of control where 0% means no effect; nearly all actives have a fitted effect of over 50% in size
IL1B secr inh: inflammasome signaling inhibition, IL-1 beta readout | THP-1 LPS/ATP IL-1B secretion, AlphaLISA, 16 h; stronger effect = lower value | activity change, % at 57.5 µM | 360,000 compounds, 4.7% hits | AID 743279; in the data active = activity change below about -50%; inconclusive = mostly about -30% to -49%; also: % is scaled to controls: 0 for no effect and ±100 for the full control effect
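THP-1 cells pretreated 1 hr with compounds (up to 57.5 uM final), then stimulated with LPS (250 ng/mL final) plus ATP (1.25 mM final); secreted IL-1B measured by AlphaLISA after 16 hr, decreased signal indicating inhibition.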
Vif-APOBEC3F blk: inhibitors of Vif-A3F interaction | 390,000 compounds, 0.2% hits | HeLa A3F-eYFP + Vif (tagged APOBEC3F with the HIV-1 protein that degrades it), YFP fluorescence increase | AID 602313 | Potency, µM (series often up to 46.1 µM), for the others: top-dose activity, negative = active; also: potency is read from the fitted curve at half-maximal effect; % of control where 0% means no effect; nearly all actives have a fitted effect of over 65% in size
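Fluorescence increase (Ex 488/Em 500-530) after overnight compound treatment at 37 deg C flags inhibition of Vif-driven A3F-eYFP loss in stable HeLa A3F-eYFP/Vif cells seeded overnight beforehand.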
Vif-A3G inh: blocks the Vif interaction with human APOBEC3G; HeLa A3G-eYFP + Vif (tagged APOBEC3G with the HIV-1 protein that degrades it), YFP fluorescence, overnight; Potency, µM (series often up to 46.1 µM), without a hit: top-dose activity, negative = active, usual class: inhibitors; 410,000 compounds, 0.076% hits; AID 602310; also: potency is read from the fitted curve at half-maximal effect; % is scaled to controls: 0 for no effect and ±100 for the full control effect; nearly all actives have a fitted effect of over 60% in size
Target sequence (Q9HC16 whole entry, looked up): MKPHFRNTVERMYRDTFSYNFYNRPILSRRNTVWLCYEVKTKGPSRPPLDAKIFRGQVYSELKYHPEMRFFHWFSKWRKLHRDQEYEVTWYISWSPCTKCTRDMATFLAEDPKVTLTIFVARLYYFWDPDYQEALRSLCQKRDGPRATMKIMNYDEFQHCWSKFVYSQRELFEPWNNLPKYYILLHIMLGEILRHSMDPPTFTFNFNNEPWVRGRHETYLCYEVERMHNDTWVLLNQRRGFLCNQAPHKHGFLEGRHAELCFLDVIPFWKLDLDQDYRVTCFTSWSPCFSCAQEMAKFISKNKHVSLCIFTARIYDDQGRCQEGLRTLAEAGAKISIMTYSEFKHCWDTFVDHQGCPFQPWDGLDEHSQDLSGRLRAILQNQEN
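Read-out is eYFP fluorescence (Ex 488/Em 500-530) from Vif-expressing HeLa A3G-eYFP cells; more signal means A3G escaped Vif-mediated degradation. Cells plated overnight, compound pinned in, incubated overnight at 37 deg C.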
Starred values were filed as active, the others as inactive; i = inactive; ? = inconclusive; · = not tested or not shown; [ ] = remark or other dose. The list is not random: actives were taken first. Their share in the collection is about 6.9%. Unless noted, calls follow the shape of the dose curve; as a rule, active = well fitted curve in the direction sought with a large enough effect; inconclusive = small, poorly fitted or top-dose-only effect, or another doubt; inactive = no such curve, though single readings can be large; an effect the other way counts as inactive or inconclusive.

SMILES | Giardia killer | SW480 rerep | MCF10A rerep | IL1B secr inh | Vif-APOBEC3F blk | Vif-A3G inh
CCN(CC)c1cc(C)c2cc(NC(=O)/C=C/c3ccccc3Cl)ccc2n1 | · | · | · | · | ? | -12%
CN(CCOc1ccccc1)C(=O)c1cc(S(=O)(=O)N2CCOCC2)c(Cl)cc1Cl | · | · | · | -8 | -1% | 1%
O=C1NC(=Nc2ccccc2)S/C1=C\c1cccn1-c1ccccc1 | -21 | 6.5µM* | 6.5µM* | -5 | 1% | ?
COc1ccc2sc(-c3ccc(N(C)C)cc3)c(C#CC(C)(C)O)c2c1 | -29 | 2.1µM* | 12% | 17 | -5% | 2%
CSCC[C@H](NC(=O)c1cccs1)C(=O)N1CCC2(CC1)NCCc1[nH]cnc12 | 10 | -1% | 3% | -85* | -8% | 1%
COC(=O)c1sc(NC(=O)c2ccc([N+](=O)[O-])o2)c(C#N)c1C | -93* | 3.3µM* | 2.9µM* | ? | -3% | ?
CCOC(=O)c1[nH]c(C)c(C(=O)c2cc(F)ccc2F)c1C | -1 | 1µM* | 1.2µM* | 54 | -4% | ?
COc1cccc(CC2(CO)CCCN(Cc3cc4ccccc4[nH]3)C2)c1 (centres undefined) | 22 | ? | ? | -54* | -23% | 0%
O=C(C1=C[C@@H](C2CC2)C[C@@H](OCc2ccc(CO)cc2)O1)N1CCOCC1 | -9 | -11% | 8% | 8 | -6% | 1%
Cc1nnc(SCC(=O)c2cc(C)n(-c3ccc4c(c3)OCO4)c2C)s1 | 0 | -11% | 1% | -77* | 3% | -1%
O=C(N/N=C/c1ccccc1F)C(=O)N1CCCCCC1 | 13 | -19% | -14% | 17 | 5% | 3%
CCCc1cc(=O)n2[nH]cc(-c3ccc(Cl)cc3)c2n1 | 0 | 18µM* | ? | 53 | ? | 2%
N#C/C(=N\Nc1ccc([N+](=O)[O-])cc1)C(N)=S | 13 | -9% | ? | -66* | 4% | 7%
COc1ccc(/C=C/C(=O)c2oc3ccc(F)cc3c2C)cc1 | -1 | -4% | 9% | 22 | 5% | 1%
O=C(NCCS(=O)(=O)N1CCN(c2ccccc2F)CC1)c1ccc(Cl)cc1 | 9 | -3% | 13% | -1 | -2% | 0%
COc1ccc(Cn2c(SCC#N)nc3ccc(N4CCOCC4)cc3c2=O)cc1 | -13 | 1% | 21µM* | -11 | 13% | -1%
CC(C)(O)C#Cc1ccc(C(=O)N2CCCC(CNS(=O)(=O)c3cccs3)C2)o1 (centres undefined) | 3 | 21µM* | 9% | 6 | 6% | -3%
O=C(NCc1ccc2c(c1)OCO2)c1ccc(CS(=O)Cc2ccc(Cl)cc2)o1 (centres undefined) | -16 | -13% | 8% | -69* | 1% | -3%
COc1ccccc1[C@H]1C(c2cccc(Cl)c2)=NN(c2ccccc2)[C@@H]1CO | -9 | ? | ? | -25 | -13% | 0%
Cc1ccc(C)c(-c2cc(C(=O)Nc3cccnc3)c3ccccc3n2)c1 | -6 | 6% | 4% | 0 | -7% | -7%
NS(=O)(=O)c1ccc(CCNC(=O)c2cc(-c3cccs3)nc3ccccc23)cc1 | -5 | -2% | ? | -14 | 0% | -1%
CCOc1ccc(Cn2c(CNS(=O)(=O)c3ccc(Cl)s3)nc3cccnc32)cc1 | · | · | · | · | -6% | 1%
CC(C)CC(=O)/C=C/n1c(=S)oc2ccccc21 | -8 | 8.2µM* | 3.7µM* | -106* | 4% | ?
O=C(N/N=C/c1cc([N+](=O)[O-])ccc1O)c1cccc(NC(=O)c2cccc(Cl)c2)c1 | ? | 2.3µM* | -14% | 92 | 8% | 1%
Cn1c(=O)c2c(ncn2CC(=O)Nc2nc(-c3ccc(F)c(F)c3)cs2)n(C)c1=O | -21 | ? | ? | 2 | 6% | 2%
SMILES | Giardia killer | SW480 rerep | MCF10A rerep | IL1B secr inh | Vif-APOBEC3F blk | Vif-A3G inh
CCOc1ccc(CNC(=O)c2cccc(NC(=O)C3=C(C)OCCS3)c2)cc1 | -14 | -5% | -4% | -5 | 7% | 6%
Nc1[nH]c(=S)[nH]c(=O)c1N=O | · | · | · | · | · | 3%
CCN(C(=O)C(=O)Nc1ccc2nc3n(c(=O)c2c1)CCCCC3)c1ccc(F)cc1 | · | · | · | · | 0% | 2%
CC(C)CCn1c(=O)c2sccc2n2c(CCCC(=O)NC3CCC(C)CC3)nnc12 (centres undefined) | · | · | · | · | 12% | 6%
C[C@H](CO)N1C[C@H](C)[C@@H](CN(C)C(=O)Nc2ccc(C(F)(F)F)cc2)Oc2c(NC(=O)NC3CCCCC3)cccc2C1=O | -19 | -46% | 3.3µM* | ? | -5% | -7%
Cc1[nH]c2ccccc2c1/C=N/Nc1nc(N2CCCCC2)nc(N2CCCCC2)n1 | ? | -5% | 11% | i | -10% | 1%
Cc1ccc(-n2c3c(cc(-c4nc(-c5ccc(Cl)cc5)cs4)c2=O)C(=O)CC(C)(C)C3)cc1C | · | · | · | · | -6% | 3%
Cc1ccc(-c2nn(-c3ccccc3)cc2/C=C(\C#N)C(=O)NCc2ccccc2)cc1 | -8 | 1% | 4% | 3 | -3% | 1%
COc1ccc(N2CCN(C(c3ccccc3)c3nnc(-c4ccccc4Cl)o3)CC2)cc1 (centres undefined) | · | · | · | · | 5% | 2%
Cc1ccc(C(=O)C2CCN(CC(=O)N3CCN(c4ccc(F)cc4)CC3)CC2)cc1 | 13 | -5% | 13% | -55* | -10% | -1%
C=CCSc1nccc(-c2nn(-c3ccc(C)cc3)ccc2=O)n1 | 25 | ? | 8.2µM* | -25 | -13% | ?
CC(C)N(C(=O)c1cc2c(Cl)nc3ccccc3c2s1)C1CCCCC1 | · | · | · | · | 1% | 1%
Cc1cccc2sc(N(CCCN(C)C)C(=O)COc3ccc(Cl)cc3)nc12 | -2 | -2% | 4% | -60* | 8% | -7%
Nc1ncnc2c1ncn2[C@@H]1O[C@H](CNCc2ccc(OCC(=O)Nc3ccccn3)cc2)[C@@H](O)[C@H]1O | 8 | 5% | -4% | 9 | 5% | -4%
CCC(C)Nc1nc(-c2cccc(OC)c2O)nc2ccccc12 (centres undefined) | -14 | 10% | ? | -74* | 0% | 2%
COc1ccccc1-n1cnc2cc(NS(=O)(=O)c3ccc(Br)cc3)ccc21 | -17 | 14% | ? | -28 | -5% | -6%
Cc1ccc(OCc2nc(C#N)c(NCc3ccc4c(c3)OCO4)o2)cc1 | -28 | 1% | ? | -64* | -6% | 4%
CCCCCn1c(=O)[nH]c2cc(C(=O)NCc3ccc(OC)cc3)ccc2c1=O | · | · | · | · | -6% | -1%
O=C1/C(=C/c2ccccc2)Oc2cc(OC(=O)N3CCOCC3)ccc21 | -27 | -5% | 10% | -68* | -12% | 0%
